# Assay results as given in PubChem BioAssay (NCI).
# This is part of a sample that, as a whole, favours compounds with a hit. Of some 79,000 tested, about 15% had one in any assay. Unmarked numbers belong to inactive results. Active and inactive are the calls of the source. Cut-off read from the data, not from the text of the source: active = growth inhibition above about 70%; inactive = the rest.
# Assays:
# [1] = NCI Yeast Anticancer Drug Screen. Data for the rad52 strain (AID 147);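 note: 0% = growth of vehicle-treated control cultures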; conditions: S. cerevisiae rad52 mutant growth inhibition, active compounds read high
# Outline: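 Compounds are applied to a genetically defined yeast strain lacking normal DNA damage repair, and inhibition of growth is expressed relative to cultures given vehicle only.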
# [2] = NCI Yeast Anticancer Drug Screen. Data for the wt1 strain (AID 149);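 note: 0% = growth of vehicle-treated wt1 cultures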; conditions: S. cerevisiae wt1 strain (SPY 50644) growth inhibition, active compounds read high
# Outline: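 Yeast wt1 strain exposed to compounds; growth inhibition measured relative to vehicle-treated controls.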
# [3] = NCI Yeast Anticancer Drug Screen. Data for the rad50EPP+ strain (AID 151);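 note: 0% = growth of vehicle-treated control cultures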; conditions: S. cerevisiae rad50 mutant strain, active compounds read high
# Outline: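 Compounds were applied to the rad50EPP+ yeast strain, which bears a defined DNA repair alteration, and growth inhibition was determined relative to vehicle-treated cultures.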
# [4] = NCI Yeast Anticancer Drug Screen. Data for the mgt1 strain (AID 153); conditions: S. cerevisiae mgt1 mutant growth inhibition, active compounds read high
# Outline: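 Strain: mgt1 yeast, one of a set carrying defined DNA damage repair or cell cycle control alterations. Compound-treated growth compared with vehicle.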
# [5] = NCI Yeast Anticancer Drug Screen. Data for the rad50 strain (AID 155);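 note: 0% = growth of vehicle-only cultures of the same strain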; conditions: S. cerevisiae rad50 strain growth inhibition, active compounds read high
# Outline: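 Yeast carrying a defined DNA repair defect were exposed to test compounds, and growth was compared with vehicle-treated controls to give percent inhibition.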
# [6] = NCI Yeast Anticancer Drug Screen. Data for the mec2-1 strain (AID 157); conditions: S. cerevisiae mec2-1 strain, active compounds read high
# Outline: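 Strain: mec2-1 (DNA repair/cell cycle alteration). Compound exposure, then growth measured; inhibition expressed relative to vehicle.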
# [7] = NCI Yeast Anticancer Drug Screen. Data for the rad14 strain (AID 159);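 note: 0% = growth of vehicle-treated control cultures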; conditions: S. cerevisiae rad14 strain growth inhibition, active compounds read high
# Outline: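 Yeast cells carrying a defined DNA-repair defect were exposed to compounds, and growth inhibition was calculated relative to vehicle-treated control cultures.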
# [8] = NCI Yeast Anticancer Drug Screen. Data for the sgs1 mgt1 strain (AID 161);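 note: 0% = growth of cultures given vehicle only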; conditions: S. cerevisiae sgs1 mgt1 strain, active compounds read high
# Outline: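 Test agents were incubated with a DNA-repair-mutant yeast strain. Growth was then read and compared against vehicle-treated controls.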
# [9] = NCI Yeast Anticancer Drug Screen. Data for the CLN2oe strain (AID 163);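 note: 0% = growth of vehicle-only control cultures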; conditions: S. cerevisiae CLN2oe strain, active compounds read high
# Outline: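 Growth of a genetically modified yeast strain is measured after compound exposure and compared with cultures given vehicle alone.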
# [10] = NCI Yeast Anticancer Drug Screen. Data for the cln2 rad14 strain (AID 165);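 note: 0% = growth equal to vehicle treated cultures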; conditions: S. cerevisiae cln2 rad14 strain, active compounds read high
# Outline: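 Compounds are applied to the cln2 rad14 yeast strain, and growth is then compared with that of vehicle-treated cultures to give inhibition.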
# [11] = NCI Yeast Anticancer Drug Screen. Data for the bub3 strain (AID 167); conditions: S. cerevisiae bub3 mutant strain, active compounds read high
# Outline: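 Compounds were applied to a genetically altered yeast strain carrying a cell-cycle control defect. Growth inhibition was scored against vehicle-treated controls.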
# [12] = NCI Yeast Anticancer Drug Screen. Data for the wt2 strain (AID 169);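 note: 0% = growth of vehicle-treated yeast cultures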; conditions: S. cerevisiae wt2 strain growth inhibition, active compounds read high
# Outline: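 This strain belongs to a panel of yeast strains with defined genetic alterations in DNA damage repair or cell cycle control. Compounds are applied, and growth inhibition is measured against vehicle-treated cultures.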
# [13] = NCI Yeast Anticancer Drug Screen. Data for the mlh1 strain (AID 171);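 note: 0% = growth of vehicle-treated control cultures of the same strain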; conditions: S. cerevisiae mlh1 strain growth inhibition, active compounds read high
# Outline: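 Growth of the mutant yeast strain after compound exposure, expressed as inhibition relative to vehicle-only controls.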
# [14] = NCI Yeast Anticancer Drug Screen. Data for the sgs1 strain (AID 173);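 note: 0% = growth of vehicle-only control cultures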; conditions: S. cerevisiae sgs1 mutant, active compounds read high
# Outline: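 Growth of a yeast strain bearing a defined genetic alteration is measured after compound treatment. Inhibition is expressed relative to vehicle-only controls.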
# [15] = NCI Yeast Anticancer Drug Screen. Data for the mlh1 rad18 strain (AID 175); conditions: S. cerevisiae mlh1 rad18 strain growth inhibition, active compounds read high
# Outline: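 Read-out is yeast growth inhibition, calculated against vehicle-only controls. The compound was applied to a strain engineered with DNA damage repair alterations.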
# [16] = NCI Yeast Anticancer Drug Screen. Data for the rad18 strain (AID 177); conditions: S. cerevisiae rad18 mutant growth inhibition, active compounds read high
# Outline: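 Growth of the mutant yeast strain after compound exposure, normalised to vehicle-only cultures.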
# [17] = at 5.0 µM (retest, dose inferred, filed as 0.5)
# [18] = at 50.0 µM (retest, dose inferred, filed as 5.0)
compound,measurement,setting,value
CCCCCCCCCCCCCCC(C(=O)[O-])[n+]1ccccc1 (stereo unspecified),growth inhibition,[1]; at 1.2 µM,2%
same,growth inhibition,[1]; at 3.7 µM,2%
same,growth inhibition,[1]; at 11.0 µM,2%
same,growth inhibition,[1]; at 33.0 µM,-1%
same,growth inhibition,[1]; at 100.0 µM,91% (active)
same,growth inhibition,[2]; at 1.2 µM,-1%
same,growth inhibition,[2]; at 3.7 µM,-3%
same,growth inhibition,[2]; at 11.0 µM,-4%
same,growth inhibition,[2]; at 33.0 µM,-6%
same,growth inhibition,[2]; at 100.0 µM,6%
same,growth inhibition,[3]; at 1.2 µM,0%
same,growth inhibition,[3]; at 3.7 µM,4%
same,growth inhibition,[3]; at 11.0 µM,4%
same,growth inhibition,[3]; at 33.0 µM,3%
same,growth inhibition,[3]; at 100.0 µM,39%
same,growth inhibition,[4]; at 1.2 µM,2%
same,growth inhibition,[4]; at 3.7 µM,-4%
same,growth inhibition,[4]; at 11.0 µM,2%
same,growth inhibition,[4]; at 33.0 µM,-2%
same,growth inhibition,[4]; at 100.0 µM,95% (active)
same,growth inhibition,[5]; at 1.2 µM,3%
same,growth inhibition,[5]; at 3.7 µM,9%
same,growth inhibition,[5]; [17],9%
same,growth inhibition,[5]; at 11.0 µM,3%
same,growth inhibition,[5]; at 33.0 µM,4%
same,growth inhibition,[5]; [18],20%
same,growth inhibition,[5]; at 50.0 µM,98.5% (active)
same,growth inhibition,[5]; at 100.0 µM,97% (active)
same,growth inhibition,[6]; at 1.2 µM,3%
same,growth inhibition,[6]; at 3.7 µM,1%
same,growth inhibition,[6]; [17],-2%
same,growth inhibition,[6]; at 11.0 µM,-7%
same,growth inhibition,[6]; at 33.0 µM,-2%
same,growth inhibition,[6]; [18],97% (active)
same,growth inhibition,[6]; at 50.0 µM,99% (active)
same,growth inhibition,[6]; at 100.0 µM,95% (active)
same,growth inhibition,[7]; at 1.2 µM,-2%
same,growth inhibition,[7]; at 3.7 µM,13%
same,growth inhibition,[7]; at 11.0 µM,0%
same,growth inhibition,[7]; at 33.0 µM,2%
same,growth inhibition,[7]; at 100.0 µM,90% (active)
same,growth inhibition,[8]; [17],12%
same,growth inhibition,[8]; [18],45%
same,growth inhibition,[8]; at 50.0 µM,98.8% (active)
same,growth inhibition,[9]; at 1.2 µM,3%
same,growth inhibition,[9]; at 3.7 µM,3%
same,growth inhibition,[9]; at 11.0 µM,3%
same,growth inhibition,[9]; at 33.0 µM,-2%
same,growth inhibition,[9]; at 100.0 µM,26%
same,growth inhibition,[10]; [17],8%
same,growth inhibition,[10]; [18],26%
same,growth inhibition,[10]; at 50.0 µM,95.8% (active)
same,growth inhibition,[11]; at 1.2 µM,2%
same,growth inhibition,[11]; at 3.7 µM,-27%
same,growth inhibition,[11]; [17],5%
same,growth inhibition,[11]; at 11.0 µM,0%
same,growth inhibition,[11]; at 33.0 µM,-8%
same,growth inhibition,[11]; [18],91% (active)
same,growth inhibition,[11]; at 50.0 µM,97.3% (active)
same,growth inhibition,[11]; at 100.0 µM,85% (active)
same,growth inhibition,[12]; at 1.2 µM,0%
same,growth inhibition,[12]; at 3.7 µM,0%
same,growth inhibition,[12]; at 11.0 µM,-1%
same,growth inhibition,[12]; at 33.0 µM,7%
same,growth inhibition,[12]; at 100.0 µM,83% (active)
same,growth inhibition,[13]; at 1.2 µM,0%
same,growth inhibition,[13]; at 3.7 µM,-3%
same,growth inhibition,[13]; at 11.0 µM,-12%
same,growth inhibition,[13]; at 33.0 µM,-18%
same,growth inhibition,[13]; at 100.0 µM,99% (active)
same,growth inhibition,[14]; at 1.2 µM,0%
same,growth inhibition,[14]; at 3.7 µM,-3%
same,growth inhibition,[14]; at 11.0 µM,-2%
same,growth inhibition,[14]; at 33.0 µM,13%
same,growth inhibition,[14]; at 100.0 µM,95% (active)
same,growth inhibition,[15]; [17],-15%
same,growth inhibition,[15]; [18],51%
same,growth inhibition,[15]; at 50.0 µM,98% (active)
same,growth inhibition,[16]; at 1.2 µM,3%
same,growth inhibition,[16]; at 3.7 µM,8%
same,growth inhibition,[16]; at 11.0 µM,24%
same,growth inhibition,[16]; at 33.0 µM,81% (active)
same,growth inhibition,[16]; at 100.0 µM,97% (active)
O=CNc1ccc2c(c1)C(=O)c1ccccc1-2,growth inhibition,[1]; at 1.2 µM,8%
same,growth inhibition,[1]; at 3.7 µM,15%
same,growth inhibition,[1]; at 11.0 µM,40%
same,growth inhibition,[1]; at 33.0 µM,94% (active)
same,growth inhibition,[1]; at 100.0 µM,97% (active)
same,growth inhibition,[2]; at 1.2 µM,-2%
same,growth inhibition,[2]; at 3.7 µM,-1%
same,growth inhibition,[2]; at 11.0 µM,8%
same,growth inhibition,[2]; at 33.0 µM,27%
same,growth inhibition,[2]; at 100.0 µM,85% (active)
same,growth inhibition,[3]; at 1.2 µM,5%
same,growth inhibition,[3]; at 3.7 µM,12%
same,growth inhibition,[3]; at 11.0 µM,26%
same,growth inhibition,[3]; at 33.0 µM,86% (active)
same,growth inhibition,[3]; at 100.0 µM,95% (active)
same,growth inhibition,[4]; at 1.2 µM,4%
same,growth inhibition,[4]; at 3.7 µM,5%
same,growth inhibition,[4]; at 11.0 µM,9%
same,growth inhibition,[4]; at 33.0 µM,47%
same,growth inhibition,[4]; at 100.0 µM,97% (active)
same,growth inhibition,[5]; at 1.2 µM,13%
same,growth inhibition,[5]; at 3.7 µM,22%
same,growth inhibition,[5]; [17],7%
same,growth inhibition,[5]; at 11.0 µM,37%
same,growth inhibition,[5]; at 33.0 µM,93% (active)
same,growth inhibition,[5]; [18],75% (active)
same,growth inhibition,[5]; at 50.0 µM,94.2% (active)
same,growth inhibition,[5]; at 100.0 µM,96% (active)
same,growth inhibition,[6]; at 1.2 µM,3%
same,growth inhibition,[6]; at 3.7 µM,4%
same,growth inhibition,[6]; [17],6%
same,growth inhibition,[6]; at 11.0 µM,3%
same,growth inhibition,[6]; at 33.0 µM,36%
same,growth inhibition,[6]; [18],37%
same,growth inhibition,[6]; at 50.0 µM,37.7%
same,growth inhibition,[6]; at 100.0 µM,95% (active)
same,growth inhibition,[7]; at 1.2 µM,5%
same,growth inhibition,[7]; at 3.7 µM,9%
same,growth inhibition,[7]; at 11.0 µM,14%
same,growth inhibition,[7]; at 33.0 µM,46%
same,growth inhibition,[7]; at 100.0 µM,96% (active)
same,growth inhibition,[8]; [17],5%
same,growth inhibition,[8]; [18],55%
same,growth inhibition,[8]; at 50.0 µM,19.3%
same,growth inhibition,[9]; at 1.2 µM,10%
same,growth inhibition,[9]; at 3.7 µM,10%
same,growth inhibition,[9]; at 11.0 µM,18%
same,growth inhibition,[9]; at 33.0 µM,37%
same,growth inhibition,[9]; at 100.0 µM,75% (active)
same,growth inhibition,[10]; [17],-15%
same,growth inhibition,[10]; [18],-5%
same,growth inhibition,[10]; at 50.0 µM,26.8%
same,growth inhibition,[11]; at 1.2 µM,9%
same,growth inhibition,[11]; at 3.7 µM,0%
same,growth inhibition,[11]; [17],-6%
same,growth inhibition,[11]; at 11.0 µM,16%
same,growth inhibition,[11]; at 33.0 µM,61%
same,growth inhibition,[11]; [18],66%
same,growth inhibition,[11]; at 50.0 µM,62.9%
same,growth inhibition,[11]; at 100.0 µM,87% (active)
same,growth inhibition,[12]; at 1.2 µM,-2%
same,growth inhibition,[12]; at 3.7 µM,0%
same,growth inhibition,[12]; at 11.0 µM,8%
same,growth inhibition,[12]; at 33.0 µM,48%
same,growth inhibition,[12]; at 100.0 µM,96% (active)
same,growth inhibition,[13]; at 1.2 µM,3%
same,growth inhibition,[13]; at 3.7 µM,10%
same,growth inhibition,[13]; at 11.0 µM,16%
same,growth inhibition,[13]; at 33.0 µM,72% (active)
same,growth inhibition,[13]; at 100.0 µM,97% (active)
same,growth inhibition,[14]; at 1.2 µM,-2%
same,growth inhibition,[14]; at 3.7 µM,0%
same,growth inhibition,[14]; at 11.0 µM,6%
same,growth inhibition,[14]; at 33.0 µM,52%
same,growth inhibition,[14]; at 100.0 µM,94% (active)
same,growth inhibition,[15]; [17],4%
same,growth inhibition,[15]; [18],61%
same,growth inhibition,[15]; at 50.0 µM,69.5%
same,growth inhibition,[16]; at 1.2 µM,2%
same,growth inhibition,[16]; at 3.7 µM,3%
same,growth inhibition,[16]; at 11.0 µM,7%
same,growth inhibition,[16]; at 33.0 µM,52%
same,growth inhibition,[16]; at 100.0 µM,94% (active)
